# ABHD5 PLIN5 PPI – ABHD5-PLIN5 protein interaction inhibition | inhibition, % at 4 µM | AID 602281 | 360,000 tested, 0.78% active | Split G. princeps luciferase complementation, luminescence, 4 h;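 active means inhibition above the mean inhibition across every tested compound plus 3 SD, cut at about 22% in these data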
# Target sequence (Q00G26 whole entry, looked up): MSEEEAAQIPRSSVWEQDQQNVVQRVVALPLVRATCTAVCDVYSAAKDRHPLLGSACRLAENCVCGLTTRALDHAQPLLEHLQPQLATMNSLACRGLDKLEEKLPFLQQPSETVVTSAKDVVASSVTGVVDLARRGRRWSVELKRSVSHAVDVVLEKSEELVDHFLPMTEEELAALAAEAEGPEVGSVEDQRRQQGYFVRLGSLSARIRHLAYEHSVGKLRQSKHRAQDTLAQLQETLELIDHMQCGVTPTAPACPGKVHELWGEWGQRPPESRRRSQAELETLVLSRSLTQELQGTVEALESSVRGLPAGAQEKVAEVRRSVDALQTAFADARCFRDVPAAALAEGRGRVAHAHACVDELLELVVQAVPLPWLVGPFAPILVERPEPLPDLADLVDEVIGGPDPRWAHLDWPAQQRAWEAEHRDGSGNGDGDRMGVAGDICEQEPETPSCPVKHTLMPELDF
# Target sequence (Q8WTS1 whole entry, looked up): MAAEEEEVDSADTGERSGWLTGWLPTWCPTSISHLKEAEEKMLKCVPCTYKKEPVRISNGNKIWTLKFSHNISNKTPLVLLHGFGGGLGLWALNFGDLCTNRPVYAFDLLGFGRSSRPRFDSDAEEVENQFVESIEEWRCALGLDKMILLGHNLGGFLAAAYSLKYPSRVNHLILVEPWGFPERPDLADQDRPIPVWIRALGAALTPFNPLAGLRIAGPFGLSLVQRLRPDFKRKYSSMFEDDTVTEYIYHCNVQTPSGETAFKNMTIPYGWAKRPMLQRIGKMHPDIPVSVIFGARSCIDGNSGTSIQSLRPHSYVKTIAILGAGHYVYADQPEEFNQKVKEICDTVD
# MITF TRPM1 inh – inhibitors of MITF-driven TRPM1 promoter in melanoma cells. SK-MEL-5 TRPM1 promoter luciferase, 24 h. inhibition, % at 12.5 µM. AID 488899. 330,000 tested, 0.83% active;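 active means mean inhibition across replicates of 60% or more, whatever share of single replicates reaches that level; inconclusive means some that reach 60%, reason not given; inactive means mean inhibition across replicates below 60%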
# Peg3 prom inh – reduces Peg3 promoter-driven luciferase expression in HeLa | HeLa PEG-Prom luciferase reporter, luminescence, overnight | inhibition, % at 20 µM | 360,000 tested, 1.7% active;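 active means inhibition of at least 50% at 20 µM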
# Shn3 inh set2 – reduces Shn3 3'UTR luciferase signal in osteoblasts. Clone20 osteoblast Shn3 3'UTR firefly luciferase, 24 h. inhibition, % at 12.5 µM. 360,000 tested, 0.52% active;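 active means mean inhibition of at least 75% with every replicate also reaching 75%; inconclusive means mean inhibition at least 75% but some replicate below; inactive means mean inhibition below 75%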
# PAX8 inh HTS – PAX8 transcriptional activity inhibition. inhibition, % at 12.6 µM. RMG-I TPO-luciferase reporter, SteadyGlo, 24 h. AID 652154. 360,000 tested, 1.2% active;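 active means mean replicate inhibition at least 60% with every replicate also reaching 60%; inconclusive means only one of the two criteria is met; inactive means mean below 60% and not all replicates reaching 60%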;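 further: luciferase light reporting Pax8 driven TPO promoter activity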
# EWS-Fli block – EWS/Fli transcriptional activity inhibition; A673 NR0B1-luciferase reporter, viability-normalised; inhibition, % at 12.6 µM; 350,000 tested, 0.67% active;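 active means mean inhibition of at least 50% after viability correction, with every replicate also passing that limit; inconclusive means mean reaches 50% but only one of two replicates passes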;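 further: firefly luciferase signal divided by Alamar Blue viability fluorescence both relative to DMSO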
# Hits are given with their value; . = inactive; ? = inconclusive; / = no result given. In the library only some 3% were active in any assay of this set; here they are far more common.
SMILES,ABHD5 PLIN5 PPI,MITF TRPM1 inh,Peg3 prom inh,Shn3 inh set2,PAX8 inh HTS,EWS-Fli block
C[C@H](CO)N1C[C@H](C)[C@H](CN(C)Cc2ccc(Cl)c(Cl)c2)OCCCC[C@H](C)Oc2ccc(NC(=O)Nc3ccccc3)cc2C1=O,/,/,/,/,100,.
Cc1c(CCC(=O)NCC(=O)NCC(=O)O)c(=O)oc2cc3oc4c(c3cc12)CCCC4,.,.,.,.,.,.
Cc1ccc(NC(=O)Cn2c(O)c(N=NC(=O)c3ccncc3)c3ccccc32)cc1,.,.,.,.,/,/
C[C@H](CO)N1C[C@H](C)[C@@H](CN(C)Cc2ccc(-c3ccccc3)cc2)Oc2c(NC(=O)Nc3ccc4c(c3)OCO4)cccc2C1=O,.,.,94,.,.,.
CNc1ccccc1C(C)(C)c1cc(-c2cccc(Br)c2)no1,.,.,.,86,.,.
N=c1ccn(CC(=O)c2ccc(-c3ccccc3)cc2)cc1,.,.,.,.,83,.
O=S(=O)(N[C@@H]1CC[C@@H](CCn2cc(-c3cccc(F)c3)nn2)O[C@@H]1CO)c1ccccc1,/,/,/,/,.,.
O=C(Cc1ccccn1)NCC[C@H]1CC[C@H](NC(=O)Nc2ccc(C(F)(F)F)cc2)[C@H](CO)O1,/,/,/,/,69,.
O=C1c2ccccc2-c2cccnc21,.,/,.,.,.,.
O=c1cc(O)c2sc(Nc3ccc(F)c(Cl)c3)nc2[nH]1,.,.,.,.,74,.
O=C(N/N=C/c1cc([N+](=O)[O-])ccc1N1CCNCC1)c1ccc([N+](=O)[O-])cc1,.,84,103,.,/,/
CC(C)COC(=O)N(C)C[C@H]1OCc2cn(nn2)CCCC(=O)N([C@H](C)CO)C[C@H]1C,/,/,/,/,.,.
COc1ccccc1-c1ccc2c(c1)O[C@@H](CN(C)C(=O)c1ccccc1)[C@@H](C)CN([C@@H](C)CO)S2(=O)=O,/,/,/,/,.,.
O=c1[nH]c(NC2CCN(S(=O)(=O)c3ccccc3C(F)(F)F)CC2)nc2c1CCCC2,.,70.8,.,.,.,.
COCCNC(=O)C[C@@H]1C[C@H]2c3cc(NC(=O)Nc4ccc(C(F)(F)F)cc4)ccc3O[C@H]2[C@H](CO)O1,/,/,/,/,91,.
C[C@H]1CN([C@@H](C)CO)S(=O)(=O)c2ccc(C3=CCCCC3)cc2O[C@H]1CN(C)C,/,/,/,/,/,.
C[C@@H]1CN([C@@H](C)CO)C(=O)Cc2cc(NC(=O)c3ccncc3)ccc2O[C@H]1CN(C)Cc1ccc(C(=O)Nc2ccccc2N)cc1,/,/,/,/,.,.
Cc1cccc(C)c1NC(=O)CNC(=O)c1cn(-c2ccccc2)nc1-c1ccccc1,.,.,.,.,.,/
O=C(O)c1cc(-c2cccc([N+](=O)[O-])c2)nc2ccccc12,.,.,.,.,.,.
CNc1ccc(Br)cc(C(=O)/C=C/c2cccc(Cl)c2Cl)c1=O,.,81,106,.,.,.
COc1cc(C(=O)NCC(c2cccs2)N2CCOCC2)ccc1OCc1ccc(Cl)cc1 (stereo not given),.,/,.,.,98.9,.
Cc1cccc(N2CCN(C(=O)CSCc3c(C)noc3C)CC2)c1C,.,.,.,85,/,/
COc1ccc(S(=O)(=O)N(C)C[C@@H]2OCCCC[C@H](C)Oc3ccc(NC(=O)NC4CCCCC4)cc3C(=O)N([C@@H](C)CO)C[C@H]2C)cc1,/,/,/,/,.,.
O=C(N/N=C(\c1ccccc1)c1ccccn1)c1ccccc1Cl,.,.,54,95,72,/
NC(CCc1ccccc1)c1csc(Nc2ccc(C(F)(F)F)cn2)n1 (stereo not given),.,/,110,.,.,.
SMILES,ABHD5 PLIN5 PPI,MITF TRPM1 inh,Peg3 prom inh,Shn3 inh set2,PAX8 inh HTS,EWS-Fli block
Cc1ccccc1-n1ncc2c([N+](=O)[O-])cc([N+](=O)[O-])cc21,.,67,.,.,/,/
C[C@H](CO)N1C[C@H](C)[C@@H](CN(C)C(=O)Nc2ccc3c(c2)OCO3)Oc2c(NC(=O)Nc3ccc(C(F)(F)F)cc3)cccc2C1=O,.,.,60.4,.,.,.
COc1ncc(-c2ccc(N3C(c4ccsc4)=Cc4ccccc4C3CC(C)=O)cc2)cn1 (stereo not given),.,/,/,/,.,.
O=C(N/N=C/c1ccc(O)cc1O)c1ccc(CN2C(=O)c3cccc4cccc2c34)cc1,.,.,.,94.0,66.7,.
CCCCC(Nc1ncnc2ccccc12)C(=O)O (stereo not given),.,.,.,.,/,/
NC(=NCc1ccccc1)c1cccc([N+](=O)[O-])c1,.,.,.,.,.,.
C[C@@H]1CCCCO[C@@H](CN(C)C(=O)C2CCCCC2)[C@H](C)CN([C@@H](C)CO)C(=O)c2cc(NC(=O)c3ccncc3)ccc2O1,/,/,/,/,.,.
Cc1cccc(-c2ccc([C@H]3[C@H]4CN(S(=O)(=O)c5cccc(C)c5)CCCCN4[C@H]3CO)cc2)c1,/,/,/,/,103,.
O=C(Nc1ccccc1N1CCN(C(=O)c2ccccc2)CC1)c1ccc([N+](=O)[O-])o1,.,62,.,.,68,.
CC[C@H](C)[C@@H]1NC(=O)[C@@H](CC(C)C)NC(=O)[C@H](C(C)C)NC(=O)[C@H]2CSSC[C@H](NC1=O)C(=O)N2,.,/,98,89,116,68
C/C(=N\NC(=O)c1ccccc1OCc1ccc(F)cc1)c1ccccn1,.,70,50,93,.,.
c1ccc(-c2nnc(-c3ccccn3)nn2)nc1,.,.,.,.,.,.
CO/N=C(\Cn1ncc(NC2CCCCC2)c(Br)c1=O)c1ccc(Cl)cc1,.,.,.,88,/,/
COc1ccccc1N1C(=O)C2C3C=CC(CC3)C2C1=O (stereo not given),.,.,.,.,.,.
CO[C@H]1CN(C)C(=O)c2ccc(NC(=O)C3CC3)cc2OC[C@H](C)N(C(=O)c2cccnc2)C[C@@H]1C,/,/,/,/,.,.
C[C@@H]1CCCCO[C@@H](CN(C)Cc2ccc(Cl)c(Cl)c2)[C@@H](C)CN([C@@H](C)CO)C(=O)c2cc(NC(=O)Nc3ccccc3)ccc2O1,/,/,/,/,81,.
CCn1nnc2cc(C(=O)Nc3cc(Cl)ccc3C)ccc21,.,.,.,88,.,.
CO/N=C(\Cn1ncc(N2CCCC2)c(Br)c1=O)c1ccc(Cl)cc1,.,.,.,.,/,/
O=C(NC1CCC1)[C@H]1[C@H](CO)[C@H]2Cn3c(ccc(C4=CCCC4)c3=O)[C@@H]1N2CC1CC1,/,/,/,/,/,.
CC(C)(C)c1ccc(OCCCCCCN2CCNCC2)cc1,.,.,64,.,.,.
O=C(C[C@@H]1C[C@@H]2c3cc(NS(=O)(=O)c4ccc(F)cc4)ccc3O[C@@H]2[C@H](CO)O1)NCc1ccc(Cl)cc1,/,/,/,/,.,.
O=C(O)c1ccc(S(=O)(=O)/N=C2\C=C(Nc3ccccc3F)C(=O)c3ccccc32)cc1,.,.,104,?,.,?
O=C(c1ccc2c(c1)OCCO2)N1CCN(c2ccc(C(F)(F)F)cn2)CC1,.,/,.,.,.,.

# Screens from PubChem BioAssay.
